# Source: PubChem BioAssay
# Active and inactive are the calls of the source. Unless noted, the rule behind the calls is not given here.
# Tests used:
# [1] = resazurin metabolic signal in HepG2 cells – cell-based, resazurin fluorescence, 24 h, PK04 Diversity Set, profiling panel (AID 1172); details: HepG2 viability, higher = more signal
# [2] = budding yeast growth changes without added modifier – OD600, strain BY4716, 24 h, basal condition, primary screen (AID 1173); details: S. cerevisiae BY4716 growth, OD600, 24 h; higher = more signal, called active from +8 up or from −8 down
# [3] = viability profiling in MM1S myeloma cells – cell-based, resazurin fluorescence, basal, 24 h, PK04 Diversity Set, profiling panel (AID 1174); details: higher = more signal, called active from +8 up or from −8 down;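 note: MM1S multiple myeloma cell line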
# [4] = biological target: Dihydroorotate dehydrogenase (quinone), mitochondrial (Plasmodium falciparum (isolate 3D7)) (UniProt Q08210); test: inhibition of P. falciparum DHODH – biochemical, C-terminal His tag, absorbance 600 nm, primary screen (AID 1175); details: PfDHODH enzyme, DCIP absorbance 600 nm; higher = more signal, called active from +8 up or from −8 down;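 note: recombinant parasite enzyme with a five histidine tag at its C terminus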
# Chain of Dihydroorotate dehydrogenase (quinone), mitochondrial (Plasmodium falciparum (isolate 3D7)) (Q08210 whole entry, looked up): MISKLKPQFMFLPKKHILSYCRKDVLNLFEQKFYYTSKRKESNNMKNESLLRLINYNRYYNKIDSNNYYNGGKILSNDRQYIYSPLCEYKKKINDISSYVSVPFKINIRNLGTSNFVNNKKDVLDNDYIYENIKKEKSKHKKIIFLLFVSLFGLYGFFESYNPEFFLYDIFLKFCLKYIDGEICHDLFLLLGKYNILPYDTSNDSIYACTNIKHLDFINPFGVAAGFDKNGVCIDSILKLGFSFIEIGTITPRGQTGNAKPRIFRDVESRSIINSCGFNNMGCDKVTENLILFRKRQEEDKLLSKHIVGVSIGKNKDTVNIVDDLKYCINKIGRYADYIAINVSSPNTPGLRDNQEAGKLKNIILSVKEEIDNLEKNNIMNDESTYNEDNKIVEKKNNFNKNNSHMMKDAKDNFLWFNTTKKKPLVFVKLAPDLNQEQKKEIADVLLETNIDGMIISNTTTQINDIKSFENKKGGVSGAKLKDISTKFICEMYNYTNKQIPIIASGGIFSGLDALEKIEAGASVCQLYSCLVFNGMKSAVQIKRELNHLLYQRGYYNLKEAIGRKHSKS
# [5] = inhibition of PAO1 biofilm formation – strain PAO1, LB-PBS medium, absorbance 600 nm, primary screen (AID 1176); details: P. aeruginosa PAO1 growth/biofilm, A600, 12 h; higher = more signal
# [6] = growth modulation of vineyard yeast isolate – strain RM11-1a, OD600, basal, 24 h, primary screen (AID 1177);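 note: cultures grown under basal conditions with no added stressor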; details: S. cerevisiae RM11-1a growth, OD600, 24 h; higher = more signal, called active from +8 up or from −8 down
# [7] = growth of efflux-deficient E. coli DRC39 – strain DRC39, OD650, 24 h, E. coli filamentation inducers, primary screen (AID 1178);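 note: growth measured as culture turbidity by optical density at 650 nm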; details: E. coli DRC39 acrAB, higher = more signal, called active from +8 up or from −8 down
# [8] = growth of efflux-deficient E. coli DRC39 – strain DRC39, OD650, 48 h, E. coli filamentation inducers, primary screen (AID 1179);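 note: screen aims at cell division blockers that make cells filament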; details: E. coli DRC39 delta-acrAB growth, higher = more signal, called active from +8 up or from −8 down
# [9] = viability profiling in RPMI8226 myeloma cells – cell-based, resazurin fluorescence, basal, 24 h, PK04 Diversity Set, profiling panel (AID 1180); details: higher = more signal;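 note: RPMI8826 multiple myeloma cell line at 5000 cells per well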
# [10] = biological target: E3 ubiquitin-protein ligase XIAP (Homo sapiens) (UniProt P98170); test: small molecules binding XIAP protein – biophysical, small-molecule microarray, fluorescence 635 nm, primary screen (AID 1181); details: higher = more signal;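 note: score merges 667 nm emission and signal to noise over triplicate slides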
# Chain of E3 ubiquitin-protein ligase XIAP (Homo sapiens) (P98170 whole entry, looked up, the tested form may be a part): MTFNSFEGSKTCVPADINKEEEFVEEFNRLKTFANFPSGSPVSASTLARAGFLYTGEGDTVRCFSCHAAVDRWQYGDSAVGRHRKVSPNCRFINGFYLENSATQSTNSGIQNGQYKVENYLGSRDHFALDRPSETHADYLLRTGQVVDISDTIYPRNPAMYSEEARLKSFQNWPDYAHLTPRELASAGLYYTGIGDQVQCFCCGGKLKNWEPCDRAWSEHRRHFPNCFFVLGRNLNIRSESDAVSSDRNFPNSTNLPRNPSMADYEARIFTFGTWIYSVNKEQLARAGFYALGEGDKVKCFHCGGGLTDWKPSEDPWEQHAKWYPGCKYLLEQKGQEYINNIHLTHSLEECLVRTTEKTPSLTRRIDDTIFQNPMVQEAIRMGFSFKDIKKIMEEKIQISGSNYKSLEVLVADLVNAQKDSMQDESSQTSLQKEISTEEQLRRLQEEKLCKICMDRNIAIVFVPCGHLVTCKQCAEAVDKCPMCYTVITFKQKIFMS
# [11] = test system: XIP peptide (Xip251-270) binding; test: XIP fragment 251-270 binding compounds – biochemical, small-molecule microarray, fluorescence 635/667 nm, 0.1 µg/mL protein, primary screen (AID 1182); details: fluorescent protein binding, 635 nm, higher = more signal, called active from +8 up or from −8 down
# XIP peptide (Xip251-270) = test: compounds binding XIP fragment 251-270 – biochemical, small-molecule microarray, fluorescence 635/667 nm, 0.5 µg/mL protein, primary screen (AID 1183); details: fluorescence 635 nm, higher = more signal
# [12] = blood-stage malaria parasite viability loss – strain 3D7, DAPI fluorescence, 100 nL, primary screen (AID 1184);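 note: parasites grown inside human red blood cells in medium with human serum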; details: P. falciparum 3D7 growth, 3 d, higher = more signal
# [13] = biological target: Homeobox protein Hox-A13 (Mus musculus) (UniProt Q62424); test: disruptors of Hoxa13 oligonucleotide interaction – biochemical, fluorescence polarization, labeled oligonucleotide, primary screen (AID 1185); details: Hoxa13:DNA binding, 15 min, higher = more signal, called active from +8 up or from −8 down
# Chain of Homeobox protein Hox-A13 (Mus musculus) (Q62424 whole entry, looked up): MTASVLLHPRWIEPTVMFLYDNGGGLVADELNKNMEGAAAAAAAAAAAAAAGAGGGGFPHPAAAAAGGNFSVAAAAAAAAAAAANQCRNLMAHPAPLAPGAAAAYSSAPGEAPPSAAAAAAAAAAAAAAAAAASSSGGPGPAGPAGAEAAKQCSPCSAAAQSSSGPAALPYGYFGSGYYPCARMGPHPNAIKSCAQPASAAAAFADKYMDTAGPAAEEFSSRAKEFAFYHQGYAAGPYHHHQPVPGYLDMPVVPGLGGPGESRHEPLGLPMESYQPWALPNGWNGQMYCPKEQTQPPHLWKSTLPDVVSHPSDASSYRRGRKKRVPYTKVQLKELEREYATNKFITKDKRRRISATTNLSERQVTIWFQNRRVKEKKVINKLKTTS
# [14] = blockers of DNA damage checkpoint Chk1 activation – imaging, HeLa, hydroxyurea, phospho-Chk1 antibody, percent positive cells, primary screen (AID 1186); details: hydroxyurea-induced phospho-Chk1 immunofluorescence imaging, higher = more signal
# [15] = blockers of DNA damage checkpoint Chk1 activation – imaging, HeLa, hydroxyurea, phospho-Chk1 nuclear intensity, primary screen (AID 1187); details: hydroxyurea-induced phospho-Chk1 immunofluorescence imaging, higher = more signal
smiles,measurement,setting,value
CCOC(=O)C[C@H]1[C@H](OC(=O)Cc2ccc3c(c2)OCO3)[C@@H](NC(=O)Cc2ccc(OC)cc2)c2cc(OCCCO)ccc2N1C(=O)c1ccccc1,z-score,[1],-0.174
same,z-score,[2],-0.0578 (inactive)
same,z-score,[3],-0.727 (inactive)
same,composite z-score,[4],0.0225 (inactive)
same,z-score,[5],-0.218 (inactive)
same,z-score,[6],0.42 (inactive)
same,z-score,[7],-0.296 (inactive)
same,z-score,[8],0.386 (inactive)
same,z-score,[9],0.66
same,composite z-score,[10],-0.406
same,composite z-score,[11],1.08 (inactive)
same,composite z-score,XIP peptide (Xip251-270),-0.0883
same,z-score,[12],-0.382
same,z-score,[13],-2.51 (inactive)
same,z-score,[14],-0.543 (inactive)
same,z-score,[15],-0.165 (inactive)
COCCOC(=O)N1C(=O)[C@@]2(c3cc(C#CC4(O)CCCCCC4)ccc31)[C@H](C(=O)N1CCCCCCC1)[C@H]1C(=O)O[C@H](c3ccccc3)[C@H](c3ccccc3)N1[C@@H]2c1ccc(OCCO)cc1,z-score,[1],0.304
same,z-score,[2],0.397 (inactive)
same,z-score,[3],0.67 (inactive)
same,composite z-score,[4],-2.1 (inactive)
same,z-score,[5],2.03 (inactive)
same,z-score,[6],1.51 (inactive)
same,z-score,[7],-0.151 (inactive)
same,z-score,[8],0.201 (inactive)
same,z-score,[9],0.918
same,composite z-score,[10],0.293
same,composite z-score,[11],1.72 (inactive)
same,composite z-score,XIP peptide (Xip251-270),0.838
same,z-score,[12],-2.3
same,z-score,[13],-15.8 (active)
same,z-score,[14],0.331 (inactive)
same,z-score,[15],0.805 (inactive)
COCCOC(=O)N1C(=O)[C@@]2(c3cc(C#CC4(O)CCCCCC4)ccc31)[C@H](c1ccccc1OCCO)N1[C@H](c3ccccc3)[C@H](c3ccccc3)OC(=O)[C@H]1[C@@H]2C(N)=O,z-score,[1],-1.51
same,z-score,[2],1.53 (inactive)
same,z-score,[3],-8.29 (active)
same,composite z-score,[4],0.173 (inactive)
same,z-score,[5],1.91 (inactive)
same,z-score,[6],2.91 (inactive)
same,z-score,[7],-0.197 (inactive)
same,z-score,[8],-0.31 (inactive)
same,z-score,[9],-6.79
same,composite z-score,[10],-0.287
same,composite z-score,[11],0.151 (inactive)
same,composite z-score,XIP peptide (Xip251-270),0.774
same,z-score,[12],-2.07
same,z-score,[13],-2.04 (inactive)
same,z-score,[14],0.141 (inactive)
same,z-score,[15],-0.377 (inactive)
[N-]=[N+]=NCc1ccccc1[C@H]1OC(c2ccc(OCCCO)cc2)=N[C@@]1(CCS(=O)(=O)c1ccccc1)C(N)=O,z-score,[1],0.437
same,z-score,[2],-0.258 (inactive)
same,z-score,[3],0.284 (inactive)
same,composite z-score,[4],-0.136 (inactive)
same,z-score,[5],0.274 (inactive)
same,z-score,[6],-0.296 (inactive)
same,z-score,[7],0.0575 (inactive)
same,z-score,[8],-0.702 (inactive)
same,z-score,[9],-0.134
same,composite z-score,[10],0.182
same,composite z-score,[11],1 (inactive)
same,composite z-score,XIP peptide (Xip251-270),0.558
same,z-score,[12],-1.09
same,z-score,[13],-3.46 (inactive)
same,z-score,[14],0.163 (inactive)
same,z-score,[15],0.0372 (inactive)
C=CCOC(=O)[C@@H]1[C@H]2C(=O)O[C@H](c3ccccc3)[C@H](c3ccccc3)N2[C@H](c2ccc(OCCOC(=O)[C@H]3C[C@H]4C(=O)N[C@@H](CCCC[N+](C)(C)C)C(=O)N4[C@H]3c3ccc(O)cc3)cc2)[C@@]12C(=O)Nc1ccc(I)cc12,z-score,[1],-0.792
same,z-score,[2],1.47 (inactive)
same,z-score,[3],-0.706 (inactive)
same,composite z-score,[4],-0.353 (inactive)
same,z-score,[5],2.01 (inactive)
same,z-score,[6],2.12 (inactive)
same,z-score,[7],-0.877 (inactive)
same,z-score,[8],-1.37 (inactive)
same,z-score,[9],-0.578
same,composite z-score,[10],0.0623
same,composite z-score,[11],0.708 (inactive)
same,composite z-score,XIP peptide (Xip251-270),0.873
same,z-score,[12],-1.16
same,z-score,[13],-0.103 (inactive)
same,z-score,[14],-0.655 (inactive)
same,z-score,[15],-0.636 (inactive)
NC(N)=NCc1cn(CCc2c[nH]c3ccccc23)nn1,z-score,[1],-0.739
same,z-score,[2],0.274 (inactive)
same,z-score,[3],-0.237 (inactive)
same,composite z-score,[4],-26.7 (active)
same,z-score,[5],0.0429 (inactive)
same,z-score,[6],0.191 (inactive)
same,z-score,[7],0.148 (inactive)
same,z-score,[8],-0.0579 (inactive)
same,z-score,[9],-0.533
same,composite z-score,[10],-0.163
same,composite z-score,[11],1.35 (inactive)
same,composite z-score,XIP peptide (Xip251-270),0.937
same,z-score,[12],0.743
same,z-score,[13],-2.09 (inactive)
same,z-score,[14],0.568 (inactive)
same,z-score,[15],-0.248 (inactive)
COCCOC(=O)N1C(=O)[C@@]2(c3ccccc31)[C@H](C(=O)N1CCN(c3ncccn3)CC1)[C@H]1C(=O)O[C@H](c3ccccc3)[C@H](c3ccccc3)N1[C@@H]2c1ccc(OCCO)cc1,z-score,[1],0.0481
same,z-score,[2],1.89 (inactive)
same,z-score,[3],0.351 (inactive)
same,composite z-score,[4],-1.04 (inactive)
same,z-score,[5],2 (inactive)
same,z-score,[6],2.64 (inactive)
same,z-score,[7],0.0841 (inactive)
same,z-score,[8],1.19 (inactive)
same,z-score,[9],0.253
same,composite z-score,[10],0.0924
same,composite z-score,[11],0.707 (inactive)
same,composite z-score,XIP peptide (Xip251-270),0.791
same,z-score,[12],-1.93
same,z-score,[13],-0.387 (inactive)
same,z-score,[14],0.065 (inactive)
same,z-score,[15],0.182 (inactive)
CC(C)N1CC=CC23O[C@@H]4C=CCCOC(=O)C4[C@H]2C(=O)N(CCO)[C@@H]3C1=O (some centres undefined),z-score,[1],1.74
same,z-score,[2],-0.913 (inactive)
same,z-score,[3],0.839 (inactive)
same,composite z-score,[4],-2.29 (inactive)
same,z-score,[5],0.525 (inactive)
same,z-score,[6],-0.199 (inactive)
same,z-score,[7],-0.141 (inactive)
same,z-score,[8],-0.327 (inactive)
same,z-score,[9],0.475
same,composite z-score,[10],-0.251
same,composite z-score,[11],-0.3 (inactive)
same,composite z-score,XIP peptide (Xip251-270),0.172
same,z-score,[12],-0.434
same,z-score,[13],-4.46 (inactive)
same,z-score,[14],-0.494 (inactive)
same,z-score,[15],-0.578 (inactive)
C=CCOC(=O)[C@H]1[C@@H]2C(=O)O[C@@H](c3ccccc3)[C@@H](c3ccccc3)N2[C@@H](c2ccc(OCCOC(=O)[C@H]3C[C@H]4C(=O)N[C@@H](Cc5ccccc5)C(=O)N4[C@H]3c3cccc(OCCO)c3)cc2)[C@]12C(=O)Nc1ccc(I)cc12,z-score,[1],0.169
same,z-score,[2],1.42 (inactive)
same,z-score,[3],-0.446 (inactive)
same,composite z-score,[4],0.64 (inactive)
same,z-score,[5],2.17 (inactive)
same,z-score,[6],1.04 (inactive)
same,z-score,[7],-0.0281 (inactive)
same,z-score,[8],0.0436 (inactive)
same,z-score,[9],0.0282
same,composite z-score,[10],-0.105
same,composite z-score,[11],0.893 (inactive)
same,composite z-score,XIP peptide (Xip251-270),0.464
same,z-score,[12],-1.65
same,z-score,[13],0.643 (inactive)
same,z-score,[14],0.27 (inactive)
same,z-score,[15],-0.0401 (inactive)
